# Results filed as inconclusive are left out. A call without a number means that no potency is given here. Unmarked numbers belong to inactive results. Calls of active or inactive are those of the source. The call rests on the fitted dose curve; in most records, active means well fitted inhibition curve with a large enough effect; inconclusive means small, poorly fitted or top-dose-only effect; inactive means flat fitted curve, though single readings scatter.
# System: HaCat
# Assay: Cytotoxic Profiling of Annotated Libraries Using Quantitative High-Throughput Screening (AID 1296008); further: nearly all actives have a fitted effect of over 60% in size
# Settings: Five cell lines viability, CellTiter-Glo ATP luminescence, 48-72 h; max response: stronger effect = lower value
# Outline: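 Compounds were pin-transferred onto cells and incubated 48 or 72 hr at 37 degree Celsius, 95% humidity. CellTiter-Glo was added, plates sat 10 min at room temperature, then ATP-coupled luminescence was imaged as the viability read-out.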
# Potency means the concentration at half of the fitted maximal effect.
Compound,outcome,max response [%],Potency
ClCCCN1CCN(c2cccc(Cl)c2)CC1,inactive,–,–
CCN(CC)C(C)C(=O)c1ccccc1 (stereo not given),inactive,–,–
COc1ccc2[nH]cc(CCN(C(C)C)C(C)C)c2c1,–,1.43,–
CCC(OC(C)=O)C(CC(C)NC)(c1ccccc1)c1ccccc1 (stereo not given),–,–,27.6 µM (active)
NCc1cccnc1,inactive,–,–
CCC(=O)OC1(c2ccccc2)CCN(C)CC1,–,-5.78,–
CN(C)CCc1c[nH]c2cccc(O)c12,inactive,–,–
CC1Sc2c(C(=O)O)c(=O)c3cc(F)c(N4CCNCC4)cc3n21 (stereo not given),–,0.258,–
O=C(O)Cc1ccccc1,inactive,–,–
CCCN(CCC)CCc1c[nH]c2ccccc12,–,-5.54,–
CCN(CC)Cc1nccn1-c1ccc([N+](=O)[O-])cc1C(=O)c1ccccc1Cl,inactive,–,–
NC(=O)CN1CCCC1=O,inactive,–,–
CCN(Cc1ccc(Cl)nc1)/C(=C/[N+](=O)[O-])NC,inactive,–,–
CC[C@H]1C[C@H]2[C@@H]3CCC4=CC(=O)CC[C@@H]4[C@H]3CC[C@]2(C)[C@H]1O,–,2.56,–
C[C@H](CN1CCOCC1)C(C(=O)N1CCCC1)(c1ccccc1)c1ccccc1,–,-13.3,–
CCOC(=O)c1ncn2c1CN(C)C(=O)c1c(I)cccc1-2,–,-1.53,–
CN1CCC(N(Cc2ccccc2)c2ccccc2)CC1,inactive,–,–
CNC(=O)NC(O)C(Cl)(Cl)Cl (stereo not given),inactive,–,–
C[N+]1(C)[C@@H]2CC[C@H]1CC(OC(=O)C(CO)c1ccccc1)C2 (stereo not given in full),–,-1.21,–
CC[C@H]1C[C@@H]2C[C@H]3c4[nH]c5ccc(OC)cc5c4CCN(C2)[C@@H]13,–,-4.77,–

# Reference: PubChem BioAssay (NCATS)
